Nrf2 inh: Nrf2 qHTS screen for inhibitors; A549 ARE-Fluc reporter, luciferase luminescence, 18-24 h; Potency, µM (series often up to 46 µM), for the others: at the highest dose activity change, negative = inhibition, actives largely listed as inhibitors; 2.1% of 360,000 active; AID 504444, 2011; also: % is scaled to controls: 0 for no effect and ±100 for the full control effect; nearly all actives have a fitted effect of over 60% in size
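Cells were seeded and rested 2 h, then exposed to compounds for 18-24 h. CellTiter-Fluor was read first as a viability measure. BugLite was added 15 min before the final luminescent read of ARE-luciferase activity in A549 cells.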
Nrf2 ARE act: qHTS of Nrf2 Activators | AREc32 ARE-luciferase reporter (MCF7-derived line), luminescence, 24 h | Potency, µM (highest dose often 46.1 µM), for the others: at the top dose activation, hits mostly activators | 0.31% of 410,000 active; also: % of control where 0% means no effect; nearly all actives have a fitted effect of over 65% in size
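ARE activation measured as luciferase luminescence (Steady-Glo, 30 min RT) in AREc32_Fluc cells after 24 hr compound exposure at 37 deg C, 5% CO2; cells seeded overnight at 1000/well in OPTI-MEM, 5% FBS.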
ATXN2 expr inh: Primary qHTS for Inhibitors of ATXN expression; AID 1745845, 2022; Potency, µM (top dose mostly 57 µM), for the others: top-dose activity change, negative = inhibition, usual class: inhibitors; 0.72% of 360,000 active; HEK-293 ATXN2-luciferase reporter, luminescence, 24 h; also: % is scaled to controls: 0 for no effect and ±100 for the full control effect; nearly all actives have a fitted effect of over 55% in size
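ATXN2-luciferase reporter cells (luciferase flanked by upstream and downstream ATXN2 gene portions) were treated 24 h at 37 °C with compounds at up to 57 uM. SteadyGlo luminescence gave expression; GF-AFC fluorescence gave viability.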
ATXN viability: Viability Counterscreen for Primary qHTS for Inhibitors of ATXN expression. S2 cells (HEK-293 line with an ATXN2-luciferase reporter) viability, CellTiter-Fluor protease fluorescence, 24 h. Potency, µM (doses to about 56.7 µM), hits mostly cytotoxic. 0.49% of 400,000 active. AID 651635, 2014; also: nearly all actives have a fitted effect of over 40% in size
A549 tox: Nrf2 qHTS screen for inhibitors: counterscreen for cytotoxicity | A549 ARE-Fluc cells, CellTiter-Fluor viability, 18-24 h | 0.16% of 390,000 active | Potency, µM (top dose mostly 46 µM), for the others: at the top dose activity change, negative = cytotoxicity, actives largely listed as inhibitors; also: % is scaled to controls: 0 for no effect and ±100 for the full control effect
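Cytotoxicity counterscreen: CellTiter-Fluor fluorescence was measured in A549 ARE_Fluc cells after 18-24 h of compound exposure in a concentration series. The subsequent BugLite luminescent read reports ARE-luciferase activity.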
An asterisk follows results filed as active; ! = not active in a repeat; [ ] = dose if it differs, or a comment. Rows were chosen to be rich in hits. Some 2.9% of all compounds tested hit in one or more screens of this group. Calls follow the shape of the dose curve; as a rule, active = well fitted curve in the direction sought with a large enough effect; inconclusive = small, poorly fitted or top-dose-only effect, or another doubt; inactive = no such curve, though single readings can be large; an effect the other way counts as inactive or inconclusive. Potency is read from the fitted curve at half-maximal effect.

O=C(NCCc1csc(-c2ccc(Cl)cc2)n1)c1ccco1 was read as Nrf2 inh inconclusive, Nrf2 ARE act 0%, ATXN2 expr inh 14µM*!, ATXN viability inactive and A549 tox 0%.
CC(=O)Nc1sc(C)c(C)c1C(=O)OCC(=O)Nc1ccc(S(N)(=O)=O)cc1 was read as Nrf2 inh -1%, Nrf2 ARE act -1%, ATXN2 expr inh -8%, ATXN viability inactive and A549 tox -6%.
`Cc1ccc(NC(=O)COc2ccc(Cl)cc2Cl)cc1S(=O)(=O)N1CCOCC1` gave Nrf2 inh 21µM*, Nrf2 ARE act 4%, ATXN2 expr inh -8%, ATXN viability inactive and A549 tox inconclusive.
For Cc1cc(C)n(-c2ccc3cccc(NS(C)(=O)=O)c3n2)n1 the results were Nrf2 inh 5.2µM*, Nrf2 ARE act 0%, ATXN2 expr inh inconclusive, ATXN viability inactive and A549 tox -10%.
`Cc1c(-c2nsc(NC(=O)c3cccs3)n2)nnn1-c1ccc(Br)cc1` gave Nrf2 inh inconclusive, Nrf2 ARE act 14%, ATXN2 expr inh inconclusive, ATXN viability 32µM* and A549 tox -3%.
Screening FC(F)Sc1ccc(-n2c(-c3ccc(Cl)cc3)c[n+]3c2CCC3)cc1 returned Nrf2 inh 15%, Nrf2 ARE act -1%, ATXN viability inactive and A549 tox 9%.
For Cc1ccc(F)cc1-c1cc2nc(NCCCN(C)C)n(C)c(=O)c2s1 the results were Nrf2 ARE act 5%, ATXN2 expr inh 32µM* and ATXN viability inconclusive.
Screening CCC(Sc1nncn1C)C(=O)Nc1nnc(-c2ccccc2Cl)s1 (stereo unspecified) returned Nrf2 inh 5%, Nrf2 ARE act 21%, ATXN2 expr inh 17%, ATXN viability inactive and A549 tox 2%.
`CC1CCCC(C)N1C(=O)COC(=O)c1cc(Br)ccc1Cl` (stereo unspecified) gave Nrf2 inh 8%, Nrf2 ARE act 14%, ATXN2 expr inh -1%, ATXN viability inactive and A549 tox 0%.
CCOc1ccc(Cc2c(Cl)nc(SC)nc2N(C)C)cc1 was read as Nrf2 inh 13µM*, Nrf2 ARE act 0%, ATXN2 expr inh -37%, ATXN viability inactive and A549 tox 15%.
Screening CCOC(=O)c1c(C)oc2nc(C)nc(NC(C)c3ccccc3)c12 (stereo unspecified) returned Nrf2 inh inconclusive, Nrf2 ARE act 0%, ATXN2 expr inh 11%, ATXN viability inactive and A549 tox 9%.
For CC(C)c1ccc(C(O)P(=O)(OC2CCCCC2)OC2CCCCC2)cc1 (stereo unspecified) the results were Nrf2 inh 16µM*, Nrf2 ARE act 0%, ATXN viability 32µM* and A549 tox inconclusive.
For O=C(O)c1cccc(C(=O)Nc2cccc(NC(=O)C3CCCO3)c2)c1 (stereo unspecified) the results were Nrf2 inh 14%, Nrf2 ARE act -1%, ATXN2 expr inh inconclusive, ATXN viability inactive and A549 tox 12%.
Screening COCCNC(=O)c1ccc2c(c1)N(Cc1ccc(C(F)(F)F)cc1)C(=O)c1ccccc1S2 returned Nrf2 inh inconclusive, Nrf2 ARE act 0%, ATXN2 expr inh inconclusive, ATXN viability inactive and A549 tox -14%.
`CCc1ccc(-c2cc(C)no2)cc1S(=O)(=O)N1CCOc2ccc(C)cc21` gave Nrf2 inh 13µM*, Nrf2 ARE act 3%, ATXN2 expr inh -33%, ATXN viability inactive and A549 tox 2%.
Screening COc1ccc(CN2CCN(C(c3ccc(F)cc3)c3ccc(F)cc3)CC2)c(OC)c1OC returned Nrf2 inh inconclusive, Nrf2 ARE act -2%, ATXN2 expr inh 40µM*!, ATXN viability inconclusive and A549 tox inconclusive.
Screening COc1ccccc1N1CCN(Cc2ccco2)CC1 returned Nrf2 inh 0%, Nrf2 ARE act 0%, ATXN2 expr inh -2%, ATXN viability inconclusive and A549 tox -4%.
Screening CSc1ncccc1C(=O)OCC(=O)N1CC2(C)CC1CC(C)(C)C2 (stereo unspecified) returned Nrf2 inh 14%, Nrf2 ARE act 0%, ATXN2 expr inh 3%, ATXN viability inactive and A549 tox 1%.
